Records with an inconclusive call do not appear. A call without a number means that no potency is given here. Activity calls are given as the source filed them. The call rests on the fitted dose curve; in most records, active means well fitted cell-killing curve with a large enough effect; inconclusive means small, poorly fitted or top-dose-only effect, or effect the other way; inactive means no such curve, though single readings can be large or run the other way.
Experiment: Viability qHTS for spleen associated tyrosine kinase inhibitor (SYKi) naive MV4-11 cells (AID 1963823); further: nearly all actives have a fitted effect of over 40% in size
Conditions: MV4-11 AML viability, CellTiter-Glo luminescence, 72 h; series mostly up to 45 µM
Procedure, shortened: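 Cells: MV4-11, SYK inhibitor naive, 500 per well. Treatment: library compounds, 72 hr, 37 C, 5% CO2. Read-out: CellTiter-Glo luminescence after 10 min RT.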
Potency means the concentration at half of the fitted maximal effect.

SMILES	Potency	viability (% of control)
O=C(CO)[C@@H](O)[C@H](O[C@@H]1O[C@H](CO)[C@H](O)[C@H](O)[C@H]1O)[C@H](O)CO	inactive	–
C/C=C(\C)C(=O)OC[C@H]1O[C@@H](O[C@H]2[C@@H](O[C@H]3O[C@H](COC(=O)/C(C)=C/C)[C@@H](O)[C@H](O)[C@H]3O[C@@H]3O[C@H](COC(=O)/C(C)=C/C)[C@@H](O)[C@H](OC(=O)/C(C)=C/C)[C@H]3O)O[C@H](COC(=O)/C(C)=C/C)[C@@H](O)[C@@H]2O)[C@H](O)[C@@H](O)[C@@H]1O	–	68.7% [at 9.25 µM] (inactive)
C=C[C@@]1(C)CCC2C(=CCC3[C@]2(C)CCC[C@@]3(C)C(=O)O)C1 (some centres undefined)	inactive	–
C[C@@H]1O[C@@H](O[C@H]2[C@H](O)[C@@H](O)[C@H](O[C@H]3[C@H](O[C@H]4CC[C@@]5(C)C(=CC[C@@H]6C5CC[C@]5(C)[C@@H]7[C@H](C[C@@H]65)O[C@]5(CC[C@@](C)(CO[C@@H]6O[C@H](CO)[C@@H](O)[C@H](O)[C@H]6O)O5)[C@H]7C)C4)O[C@H](CO)[C@@H](O)[C@@H]3O)O[C@@H]2CO)[C@H](O)[C@H](O)[C@H]1O (some centres undefined)	0.618 µM (active)	–
CC(=O)OC1C(O)/C(C)=C\C2C(OC(=O)c3ccccc3)C(C)CC2(OC(C)=O)C(OC(C)=O)C(C)/C=C/C(C)(C)C1OC(C)=O (centres undefined)	inactive	–
Cc1ccc(OC[C@H](O)[C@H](C)NC(C)C)c2c1CCC2	inactive	–
CCC1OC(=O)C(C)CC(C)C(=O)/C(C)=C/C(C)C(=O)/C=C/C1(C)O (centres undefined)	inactive	–
COC1C(O)C(OC2CCC3(C)C(CCC45CCC6C7(COC(=O)C7)OC4(O)C6(C)CCC35)C2)OC(C)C1OC1OC(CO)C(OC2OC(CO)C(O)C(O)C2O)C(O)C1O (centres undefined)	3.9 µM (active)	–
CCCC(=O)O[C@@H]1[C@@H]2[C@@H](OC(C)=O)[C@]3(C)C(=O)[C@H]4[C@@H](OC(C)=O)C(C)(C)C[C@H]4[C@]3(C)C(=O)[C@@]2(OC(C)=O)C[C@@H]1C	inactive	–
Cc1csc(N(C(=O)CSc2ccc(-c3ccccc3)nn2)C2CC2)n1	inactive	–
CCCC(=O)O[C@]1(C(=O)CCl)[C@@H](C)C[C@H]2[C@@H]3CCC4=CC(=O)C=C[C@]4(C)[C@@]3(F)C(=O)C[C@@]21C	11.9 µM (active)	–
C=C1CCC(OC(C)=O)C2(C)CC3(O)OC(=O)C(C)=C3CC12 (centres undefined)	inactive	–
C=C1C(=O)O[C@@H]2/C=C(\C)CC/C=C(\C(=O)O[C@@H]3O[C@H](CO)[C@@H](O)[C@H](O)[C@H]3O)CC[C@@H]12	inactive	–
CC1=CC(=O)C2C(C)(C)CC(O)CC2(C)C1CO (centres undefined)	inactive	–
C/C=C1/[C@H](O[C@@H]2O[C@H](CO)[C@@H](O)[C@H](O)[C@H]2O)OC=C(C(=O)OC)[C@H]1CC(=O)OCCc1ccc(OC(=O)C[C@@H]2C(C(=O)OC)=CO[C@@H](O[C@@H]3O[C@H](CO)[C@@H](O)[C@H](O)[C@H]3O)/C2=C/C)cc1	–	67.3% [at 9.25 µM] (inactive)
C=C1[C@H](OC(C)=O)[C@H]2[C@@H](OC(=O)c3ccccc3)[C@@H](C)C[C@]2(O)[C@@H](OC(C)=O)[C@H](C)/C=C/C(C)(C)C(=O)[C@H](OC(C)=O)[C@H]1OC(C)=O	inactive	–
N#Cc1ccc(-c2ccc(S(=O)(=O)Nc3cccc(N)n3)cc2)cc1	8.2 µM (active)	–
CC[C@H]1CN(c2nc(N)c(C(N)=O)nc2Cl)CCN1C1CCN(Cc2ccc(Cl)cc2)CC1	inactive	–
NC1Nc2ccccc2C1(N)CC1NC(=O)C(Cc2ccccc2)NC(=O)C(Cc2ccccc2)NC1=O (centres undefined)	inactive	–
Cn1ncc(NC(=O)c2nc(-c3c(F)cccc3F)sc2N)c1N1CC[C@@H](N)[C@H](F)CC1	0.235 µM (active)	–

SMILES	Potency	viability (% of control)
C[C@@H]1C[C@@H](O)[C@@]23CO[C@]2(CO)C[C@@H](O)CC3[C@@]12CC(c1ccoc1)OC2=O (some centres undefined)	inactive	–
CC(C)=CCC[C@](C)(O[C@@H]1O[C@H](CO[C@@H]2O[C@H](CO)[C@@H](O)[C@H](O)[C@H]2O)[C@@H](O)[C@H](O)[C@H]1O)C1CC[C@]2(C)[C@@H]1[C@H](O)CC1[C@@]3(C)CC[C@H](O[C@@H]4O[C@H](CO)[C@@H](O)[C@H](O)[C@H]4O[C@@H]4O[C@H](CO)[C@@H](O)[C@H](O)[C@H]4O)C(C)(C)[C@@H]3CC[C@]12C (some centres undefined)	–	64.5% [at 9.25 µM] (inactive)
C#C[C@]1(O)CC[C@H]2[C@@H]3CCC4=CC(=O)CC[C@@H]4[C@H]3CC[C@@]21C	inactive	–
CN1CCC(c2c[nH]c3ccc(NC(=O)c4ccc(F)cc4)cc23)CC1	inactive	–
O=C1CC[C@@H](C(=O)N2CSC[C@H]2C(=O)O)N1	inactive	–
C=CC(C)(O)CC/C=C(/C)COC(=O)C(C)C1CCC(C)(C=C)O1 (centres undefined)	inactive	–
COc1ccccc1CC(C(=O)O)N(C)C(=O)c1ccccc1 (centres undefined)	inactive	–
C=C1CC[C@@H]2[C@](C)(CO[C@@H]3O[C@H](CO)[C@@H](O)[C@H](O)[C@H]3O)CCC[C@@]2(C)[C@@H]1CCC1=CCOC1=O	inactive	–
CC(=O)N[C@H]1CCN(c2ccc(C3=NOC(CN[S+](=O)([O-])C(C)C)C3)cc2F)C1 (some centres undefined)	inactive	–
COC(=O)c1ccc(=O)c2nc3/c(=C/O)c(O)cc(=O)c3[nH]c12	inactive	–
CC[C@H]1OC(=O)[C@H](C)[C@@H](O[C@H]2C[C@@](C)(OC)[C@@H](O)[C@H](C)O2)C(C)[C@@H](O[C@@H]2O[C@H](C)C[C@H](N(C)C)[C@H]2O)[C@](C)(O)C[C@@H](C)CN(C)[C@H](C)[C@@H](O)[C@]1(C)O (some centres undefined)	inactive	–
Cc1ccc(-c2c(-c3nn(C)c4ncnc(N5CC[C@H](N6CCCCC6)C5)c34)cnn2C)cc1	inactive	–
COC(=O)Cc1cc2c(c([N+](=O)[O-])c1)N(C(=O)CC[C@H](N)C(=O)O)CC2	inactive	–
COc1cc(C2Oc3c(OC)cc(CCCO)cc3C2CO)ccc1O (centres undefined)	inactive	–
CNc1nc(Cc2ccccc2)nc2c1CCNC[C@@H]2C	inactive	–
CC(c1ncncc1F)C(O)(Cn1cncn1)c1ccc(F)cc1F (centres undefined)	inactive	–
COC(=O)C[C@H]1[C@]2(C)C3=C(C)[C@H](c4ccoc4)C[C@H]3O[C@@H]2[C@H](O)C2[C@](C)(C(=O)OC)C=CC(=O)[C@@]21C (some centres undefined)	inactive	–
O=C1c2ccccc2C(=O)c2c1ccc(O)c2O	9.44 µM (active)	–
O=C(O)c1cn(C2CC2)c2cc(N3C[C@@H]4C[C@H]3CN4)c(F)cc2c1=O	inactive	–

From PubChem BioAssay (NCATS)
